# Screening results from PubChem.
# Lamin A splicing = LMNA splicing modulation | actives 0.01% (n = 200,000) | HeLa LMNA splicing GFP/RFP minigene ratio, 48 h | Potency, µM (doses to about 46.1 µM), without a hit: top-dose ratio change, negative = inhibition, usual class: inhibitors; active = well fitted inhibition curve with a large enough effect in the signal ratio, with a control signal flat, not every such curve was filed as active; inconclusive = small, poorly fitted or top-dose-only effect, or effect the other way, or a change in a side signal; the % refers to the signal ratio; also: potency is read from the fitted curve at half-maximal effect
#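 S3 HeLa stable clones carrying a lamin A-EGFP splicing minigene plus DsRed2 were seeded at 600 cells/well in Opti-MEM with 2% FBS, pin-dosed and incubated 48 h at 37°C. Acumen cytometry (488 nm) gave the GFP/RFP total-intensity ratio.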
# PNC assembly inh = perinucleolar compartment assembly inhibition. actives 3.1% (n = 140,000). PC3M PTB-GFP, PNC prevalence imaging, 16 h; active compounds read low. activity change (PNC), negative = inhibition, % at 10 µM;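 active = readout at or below -70, meaning at least 70% loss of cells showing the perinucleolar compartment, a nuclear body marking cancer cells; inconclusive = readout between -30 and a set limit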;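 also: plate controls were DMSO wells for no effect and camptothecin positive control wells for full effect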
#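 Read-out is percentage of cells bearing a perinucleolar compartment, from automated 20x imaging of fixed, Hoechst-stained PC3M PTB-GFP cells. Cells were seeded 4 h, then exposed 16 h to compound (23 nl of library stock) in duplicate plates.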
# HPGD inh = blocks human HPGD enzyme activity; P15428; purified HPGD, NADH fluorescence kinetic, PGE2 substrate; Potency, µM, for the others: at the top dose activity change, negative = inhibition, hits mostly inhibitors; actives 4.3% (n = 150,000); AID 894; also: potency is read from the fitted curve at half-maximal effect
# Target sequence (P15428 whole entry, looked up): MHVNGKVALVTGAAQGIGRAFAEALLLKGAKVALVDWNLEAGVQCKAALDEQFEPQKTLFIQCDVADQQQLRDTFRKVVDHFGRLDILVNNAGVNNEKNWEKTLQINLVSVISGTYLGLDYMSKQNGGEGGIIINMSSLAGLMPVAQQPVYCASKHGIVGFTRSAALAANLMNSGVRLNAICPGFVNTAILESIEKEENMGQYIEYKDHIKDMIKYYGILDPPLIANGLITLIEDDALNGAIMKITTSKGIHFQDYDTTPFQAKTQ
#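 NADH formation kinetics: reaction with 30 uM PGE2 and 1 mM NAD+ (final), 20 nM enzyme, Tris-HCl pH 8 with Tween 20, after 15 min compound preincubation at room temperature. Fluorescence change, last versus first of five reads.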
# ALDH1A1 block = blocks purified human ALDH1A1 activity. P00352. Potency, µM (top dose mostly 75.3 µM), inactives show at the highest dose activity, negative = inhibition, actives largely listed as inhibitors. actives 7.3% (n = 220,000). Purified ALDH1A1, NADH fluorescence, propionaldehyde substrate;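 also: potency is read from the fitted curve at half-maximal effect; plate controls were no enzyme wells and a reference inhibitor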
# Luc counter = Kinase-Glo luciferase inhibition (counter-screen); Q27757; actives 0.28% (n = 200,000); Potency, µM (series often up to 38.3 µM), without a hit: at the highest dose activity change, negative = inhibition, hits mostly inhibitors; AID 1379; Kinase-Glo luciferase, ATP luminescence, 8 min; active = well fitted inhibition curve with a large enough effect; inconclusive = small, poorly fitted or top-dose-only effect; also: potency is read from the fitted curve at half-maximal effect; nearly all actives have a fitted effect of over 60% in size
#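 Compounds were added to a substrate mix at pH 7.2 (50 mM imidazole, 10 uM ATP, within the enzyme's linear range), followed by Kinase-Glo detection reagent; luminescence was measured after 8 minutes at ambient temperature.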
# * marks the source's active call; other numbers are inactive results; u = inconclusive; x = no result shown; [ ] = another dose, or the depositor's remark. Sampled rows, rich in hits. Any-hit rate of the full collection: about 10%. Unless noted, calls follow the shape of the dose curve; as a rule, active = well fitted inhibition curve with a large enough effect (not every such curve was filed as active); inconclusive = small, poorly fitted or top-dose-only effect, or another doubt; inactive = no such curve, though single readings can be large or run the other way. Unless noted, % is scaled to controls: 0 for no effect and ±100 for the full control effect.
SMILES,Lamin A splicing,PNC assembly inh,HPGD inh,ALDH1A1 block,Luc counter
CCOc1ccc(-c2noc(CCCC(N)=O)n2)cc1OC,8%,26,-16%,-8%,-3%
O=C(NCc1cccc(F)c1)c1ccc2nc(CCc3ccccc3)oc2c1,-1%[46 µM],x,x,x,x
O=C(/C=C/c1ccc(Cl)cc1)c1cccnc1,u,-1,-13%,-12%,1%
Cc1ccc(-n2nnnc2CNC(=O)c2ccccc2S(C)(=O)=O)cc1C,17%[46 µM],x,x,x,x
COC(=O)C1C(c2ccc(N(C)C)cc2)C(C(=O)OC)S(=O)(=O)CS1(=O)=O (stereo not drawn),x,x,x,10µM*,-1%
CSc1cccc(NCc2ccc([N+](=O)[O-])cc2)c1,4%[46 µM],x,x,35µM*,-6%
CS(=O)(=O)Nc1ccc(C2=NN(C(=O)c3ccco3)C(c3ccc(F)cc3)C2)cc1 (stereo not drawn),u,x,x,u,3%
CCc1cccc(NC(=O)CN2C(=O)COc3ccc(S(=O)(=O)N4CCC(C)CC4)cc32)c1,-2%[46 µM],x,x,x,x
CCOC(=O)c1cnc2c(cnn2CC)c1NN=C(C)C,u,x,u,4%,-9%
COc1ccccc1C1C=C(c2ccc(C(C)C)cc2)Nc2nnnn21 (stereo not drawn),-2%[46 µM],x,x,x,x
COc1ccccc1NS(=O)(=O)c1cc(NC(=S)NCCN2CCOCC2)ccc1N1CCOCC1,-10%,10,18µM*,25µM*,3%
CCOC(=O)c1c(C)[nH]c(-c2csc(N)n2)c1C,x,x,x,11µM*,-9%
COCCN(CCOC)c1nc(C)nc2c1nc(-c1ccccc1)n2CCCN(C)C,x,x,u,u,-2%
O=C(CN(Cc1ccccc1)S(=O)(=O)c1ccccc1)N/N=C/c1ccccc1[N+](=O)[O-],-13%,7,-1%,11µM*,2%
Cc1ccc(CN(Cc2ccco2)C(=S)NCC(=O)NC2CC2)cc1,x,x,x,u,-2%
CCC(=O)Nc1ccc2nc(SCC(=O)N3CCCC3)sc2c1,-14%,-1,16µM*,u,5%
O=C(Cn1c(=S)[nH]c2ccccc21)c1ccccc1,u,-17,-8%,-10%,2%
Cc1cc(C)cc(Cn2ncc(Cl)c(Cl)c2=O)c1,u,u,-8%,28µM*,1%
C/C(CC1(O)C(=O)N(Cc2ccccc2)c2ccccc21)=N\O (stereo not drawn),6%,u,-16%,1.6µM*,-1%
CN1/C(=C/C=N/NC(=O)c2ccc([N+](=O)[O-])cc2)C(C)(C)c2ccccc21,-2%,u,-18%,-8%,-11%
COCCCNC(=O)c1nc2c(nnn2Cc2cc(C)ccc2C)c(=O)[nH]1,-13%,80,0.45µM*,-12%,2%
C=CC1=C2C=C(C3CC3)N(Cc3ccco3)C=C2C(=O)C(C)(OC(=O)c2ccco2)C1=O (stereo not drawn),6%[9.22 µM],x,-2%,0%[13.5 µM],-2%[7.66 µM]
c1ccc(Cn2c(CN3CCCC3)nc3ccccc32)cc1,10%,u,-3%,26%,2%
O=C(Nc1cccc(F)c1)N1CC[C@@]2(CCCN(C(=O)c3ccncc3)C2)C1,x,x,1%,15%,-2%
Cc1cccc(/C=N/N(CCO)C2=NS(=O)(=O)c3ccccc32)c1,u,x,x,u,2%
SMILES,Lamin A splicing,PNC assembly inh,HPGD inh,ALDH1A1 block,Luc counter
CCC(=O)N1CCc2cc(S(=O)(=O)NCCC(=O)N3CCc4ccccc4C3)ccc21,u,-5,-1%,18µM*,2%
Cc1nc2cc(CO)ccc2s1,3%,22,-5%,2%,-3%
O=C1C2C(C(=O)N1/N=C/c1cccc([N+](=O)[O-])c1)C1C=CC2C12CC2 (stereo not drawn),4%,u,16µM*,16µM*,-9%
CCOC(=O)c1cc(-c2ccccc2)sc1N,-5%,55,11µM*,11µM*,0%
CC(C)Oc1ccc(N2CC(C(=O)Nc3ccccc3F)CC2=O)cc1 (stereo not drawn),-3%,66,-11%,-4%,4%
O=C(CSCc1c(Cl)cccc1Cl)Nc1nccs1,18%,-12,20µM*,-7%,-4%
CC1CCN(c2cc3c(cc2F)c(=O)c(S(=O)(=O)c2cccc(Cl)c2)cn3Cc2ccccc2)CC1,2%[46 µM],x,x,x,x
CCC1CN(C(=O)N2CCC(C(=O)NCCC3=CCCCC3)CC2)c2cc(C)ccc2O1 (stereo not drawn),16%[46 µM],x,x,x,x
Cn1c(-c2ccc(Cl)cc2)cnc1N,-2%,-25,-5%,10%,0%
Cc1nn2c(=O)cc(COC(=O)COc3ccc(F)cc3)nc2s1,14%[46 µM],x,x,x,x
Cc1cc(C)c2[nH]c(=O)c(CN(CC3CCCO3)C(=S)NCc3ccco3)cc2c1 (stereo not drawn),-16%,-82*,-19%,u,-3%
COc1ccc(-c2cc(=O)oc3cc(OCC(C)=O)ccc23)cc1,u,5,32µM*,u,2%
C[N+]1(C)CC(O)[C@H](C(=O)[O-])C1 (stereo partly drawn),4%,x,-4%,-14%,-1%
NNc1nc2cccnc2n(CCNc2ncc(C(F)(F)F)cc2Cl)c1=O,20%[46 µM],x,x,1.6µM*,1%
COC(=O)C/C=C\[C@H](C)[C@H](CO)NS(=O)(=O)c1ccc(C)cc1,x,x,x,0%[13.5 µM],x
O=C1c2cccc3c([N+](=O)[O-])ccc(c23)C(=O)N1c1ccccn1,-27%,-105*,28µM*,5%,-6%
O=C(NCc1cccnc1)c1cccc(S(=O)(=O)N2CCCCC2)c1,u,-4,-6%,-6%,1%
Cc1ccc(-n2cc(C(=O)c3cc(Cl)ccc3O)cc(C#N)c2=O)cc1,u,-17,-23%,5%,0%
CO/N=C/NC(=O)N1OC[C@@H]2COc3ccc4ccccc4c3[C@@H]21,0%,7,-8%,-2%,-2%
CC1=C/C(=C\c2ccc3c(c2)OCO3)C(=O)S1,17%,-85*,-20%,u,-4%
Cc1cn2c(=O)cc(COC(=O)c3cccc(NC(=O)c4ccccc4Cl)c3)nc2s1,5%[46 µM],x,x,x,x
Cn1cnnc1Sc1nc2c(c(=O)n(C)c(=O)n2C)n1Cc1ccccc1Cl,1%,-92*,6%,-10%,0%
COCc1nnc(NC(=O)c2sc3ccccc3c2Cl)s1,-10%,5,32µM*,u,-5%
Ic1ccc2c(c1)N(c1ccccc1)c1cc(Nc3ccc4nc5ccc(I)cc5[n+](-c5ccccc5)c4c3)ccc1N2,x,x,-16%,u,-11%[7.66 µM]
CN(c1nc2c(c(=O)n(C)c(=O)n2C)n1CC(=O)c1ccccc1)C1CCCCC1,8%,26,-8%,28µM*,3%
Cn1c(N)c(C(=O)COC(=O)c2cc(C3CC3)nc3ccccc23)c(=O)n(C)c1=O,-11%,51,-2%,0%,-2%
CCN(CC)S(=O)(=O)c1cccc(NC(=O)c2cc3ccccc3o2)c1,u,9,-20%,22µM*,0%
O=c1c2c(-c3cccs3)csc2[nH]c(=S)n1-c1ccccc1,-6%,u,28µM*,22µM*,-4%
Cc1ccc(NC(=O)c2ccccc2NS(=O)(=O)c2ccc(Cl)s2)cc1,u,-82*,-6%,-13%,0%
